# Screening data: PubChem, several laboratories
# TWEAK-Fn14 inh = TWEAK-Fn14 signaling inhibition; 360,000 tested, 2% active; TWEAK-stimulated Fn14 reporter cells, luciferase luminescence, 8 h; inhibition, % at 10 µM; in the data active = inhibition above about 50%
# EBV LMP1 NFkB = Epstein-Barr LMP1 NF-kappaB reporter inhibition; AID 504558; inhibition, % at 12.5 µM; LMP1-induced NF-kappaB luciferase reporter cells, luminescence; 350,000 tested, 0.69% active; in the data active = inhibition above about 41%; inconclusive = no clear call, values can overlap the other calls;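 also: 0% = neutral control wells and 100% = reference inhibitor control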
# TROY signal inh = blocks TROY-dependent signaling in reporter cells. inhibition, % at 10 µM. Q293 LMP1-TROYcd NF-kB luciferase reporter, 4 h. 360,000 tested, 0.98% active;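 active = compounds whose plate-normalised and pattern-corrected inhibition of the luciferase reporter signal at the single screening dose is 50% or more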
# EWS-Fli inh = blocks EWS/Fli oncoprotein-driven transcription. inhibition, % at 12.6 µM. AID 651661. A673 NR0B1-luciferase reporter, viability-normalised. 350,000 tested, 0.67% active;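 active = mean inhibition of at least 50% after viability correction, with every replicate also passing that limit; inconclusive = mean reaches 50% but only one of two replicates passes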;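 also: firefly luciferase signal divided by Alamar Blue viability fluorescence both relative to DMSO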
# LGR2 antag = Drosophila LGR2 receptor signaling inhibition; HEK293 LGR2, CRE-luciferase, bursicon-stimulated, 4 h; inhibition, % at 9.99 µM; 380,000 tested, 0.35% active; AID 720647;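 active = drop in luminescence signal, shown as inhibition above about 50% in the replicate tests, limit read from the data, passing the limit was not always enough; inconclusive = probably only some replicates passing the limit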;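 also: agonist challenge used bursicon conditioned medium at about half maximal strength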
# * hit, by the source's call; ? = inconclusive; · = no result given. In the library only some 2.5% were active in any assay of this set; here they are far more common.
SMILES,TWEAK-Fn14 inh,EBV LMP1 NFkB,TROY signal inh,EWS-Fli inh,LGR2 antag
Cc1ccc(N=C2C(=O)Nc3ccc(C)c(Br)c32)cc1,7.1,15.7,-24.4,·,·
Cc1cc2nc(N3C(=O)CNC3=S)sc2cc1C,90.2*,1.7,62.7*,9.4,?
COc1ccc(S(=O)(=O)Nc2cccc3c2O[C@@H](CN(C)S(=O)(=O)c2cn(C)cn2)[C@H](C)CN([C@@H](C)CO)C3=O)cc1,·,·,·,-4.2,-24.7
O=C(NN1C(=O)C2C(C1=O)C1C=CC2C12CC2)c1cccc(Cl)c1 (stereo not given),6.5,-4.6,5.2,0.5,12.1
Cc1ccc(S(=O)(=O)C2(C(=O)N3CCN(c4ccccc4F)CC3)CC2)cc1,65.9*,0.7,5.7,-0.6,17.0
CCCCOc1ccc(N=Cc2ccc[nH]2)cc1,66.6*,-5.4,72.7*,6.0,1.1
O=c1cnc2ccccc2n1Cc1ccc(Br)cc1,-15.8,-5.9,-60.4,-89.3,-26.1
CC(C)CCN1C(=O)c2ccc(C(=O)Nc3ccc(Br)cc3C(=O)O)cc2C1=O,-3.4,3.1,57.6*,5.0,-2.9
COc1cccc(C#Cc2ccc([C@@H]3[C@@H](CO)N(C(=O)C4CCC4)[C@H]3C#N)cc2)c1,·,·,·,3.2,99.9*
C[C@H](CO)N1C[C@H](C)[C@H](CN(C)C(=O)CN(C)C)Oc2cc(C#Cc3ccc(F)cc3)ccc2S1(=O)=O,·,·,·,58.2*,-12.6
COc1ccc(-c2cccc(NC(=O)c3ccco3)c2)nn1,3.9,3.7,-8.6,-8.3,1.5
O=C(C[C@H]1C=C[C@@H](NC(=O)c2ccncc2)[C@H](CO)O1)Nc1ccccc1,·,·,·,-0.7,21.4
CCc1c2c(nc3ccc(OC(=O)N4CCC(N5CCCCC5)CC4)cc13)-c1cc3c(c(=O)n1C2)COC(=O)[C@]3(O)CC,-5.4,72.4*,56.7*,64.0*,?
O=C(Cn1ccc2ccccc2c1=O)NCCC(=O)Nc1ccc2c(c1)OCCO2,57.2*,21.0,35.6,·,·
Cc1c(C(=O)NCc2ccc(Cl)c(Cl)c2)sc(=O)n1Cc1ccc(S(C)(=O)=O)cc1,52.9*,·,38.1,29.1,25.9
CCC(=O)N(C)C[C@@H]1Oc2cc(C#CCC3CCCC3)ccc2S(=O)(=O)N([C@@H](C)CO)C[C@@H]1C,·,·,·,-15.9,7.2
CN1C[C@@H]2[C@H](c3ccccc31)[C@H](CO)N2C(=O)C1CCCCC1,·,·,·,3.7,9.2
Cc1nc2cc(NCc3nc4ccccc4n3Cc3ccccc3)ccc2n1C,89.9*,-3.6,87.2*,·,·
COC(=O)c1cccc(Nc2c3c(nc4ccccc24)CCC3)c1,4.5,6.1,7.3,43.0,-2.4
Cc1cc(C(=O)COC(=O)c2ccco2)c(C)n1Cc1ccco1,93.4*,39.9,84.4*,-8.7,91.5*
COc1cc2[nH]c3c(N4CCN(c5ccccn5)CC4)ncnc3c2cc1OC,72.5*,-5.6,37.8,·,·
Cc1sc(NC(=O)/C=C/c2ccc3c(c2)OCO3)nc1-c1ccccc1,88.5*,6.5,27.0,·,3.6
CCCc1c(O)c2ccccc2[nH]c1=O,79.8*,-3.8,·,·,·
COc1cc(CO)cc(I)c1O[C@H]1C=C(C(=O)NCCO)C[C@@H](N(CC2CCCCC2)C(=O)c2ccc(C(F)(F)F)cc2)[C@@H]1O,·,·,·,2.8,·
COc1cc2cncc(Cc3ccc(Cl)cc3)c2cc1OC,75.4*,25.8,58.0*,·,·
SMILES,TWEAK-Fn14 inh,EBV LMP1 NFkB,TROY signal inh,EWS-Fli inh,LGR2 antag
CC(=O)N1c2ccc(S(=O)(=O)NCC3CCC(C(=O)Nc4cccc(C)n4)CC3)cc2CC1C (stereo not given),58.8*,22.0,22.1,19.3,5.7
O=C(NCCC1=CCCCC1)c1ccc(F)cc1,53.8*,7.5,-22.5,·,7.6
CCOc1ccc(N(C)S(=O)(=O)c2ccc(C)c(C(=O)OCC(=O)c3c[nH]c4ccccc34)c2)cc1,78.8*,1.4,22.7,-6.4,7.6
O=C(Oc1cccc(Nc2ncnc3ccccc23)c1)c1cccnc1,9.0,4.5,14.8,-19.2,·
CCCc1n[nH]c2c1C(=O)CC(C)(C)C2,6.5,-6.8,-2.9,·,·
CCOc1ccc(N2CC(C(=O)Nc3ccc4c(c3)OCCO4)CC2=O)cc1 (stereo not given),77.8*,7.3,60.7*,26.9,10.3
CNC[C@@H]1OCCCC[C@@H](C)Oc2ccc(NC(=O)C3CCCCC3)cc2C(=O)N([C@H](C)CO)C[C@@H]1C,·,·,·,-2.5,11.7
Fc1ccc2[nH]c3c(N4CCN(c5ccccc5)CC4)ncnc3c2c1,102.5*,50.2*,75.8*,·,·
N/C(=N\OC(=O)Cc1ccc(-c2ccccc2)cc1)c1ccccn1,70.4*,3.1,70.2*,·,·
